High-throughput results deposited in PubChem by National Center for Advancing Translational Sciences (NCATS).
The entries come from a sample that favours hits as a whole.
ERK EGF inh = qHTS Assay for Inhibitors of the ERK Signaling Pathway using a Homogeneous Screening Assay; Stimulation with EGF | HEK293-V1b, EGF-stimulated phospho-ERK AlphaScreen | Potency, µM (titrated, usually from 11.5 µM), without a hit: at the top dose activity change, negative = inhibition, actives largely listed as inhibitors | 130,000 compounds, 0.41% hits | AID 1454, 2008;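 also: potency is read from the fitted curve at half-maximal effect; plate controls were stimulated vehicle wells for no effect and unstimulated vehicle basal for full effect; nearly all actives have a fitted effect of over 55% in size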
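Compounds are titrated over HEK293-V1b cells kept overnight in 1% FBS. After 30 min at 37C, EGF (25 nM final) triggers ERK phosphorylation for 5 min, measured by AlphaScreen in lysates.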
ERK pERK EGF = Confirmation Concentration-Response Assay for Inhibitors of the ERK Signaling Pathway using a Homogeneous Screening Assay; Stimulation with EGF; AID 1725, 2009; Potency, µM (doses to about 57.5 µM), for inactives: top-dose activity change, negative = inhibition, usual class: inhibitors; HEK293 EGF-stimulated ERK phosphorylation, AlphaScreen; shares compounds with ERK EGF inh; 60 compounds, 60% hits
c-Raf inh = Assay for Inhibitors of the ERK Signaling Pathway using a Homogeneous Screening Assay: c-Raf Inhibition; c-Raf kinase inhibition, homogeneous biochemical assay; shares compounds with ERK EGF inh; activity change, negative = inhibition, % at 76.9 µM; 70 tested, under 10 active
MEK inh = Assay for Inhibitors of the ERK Signaling Pathway using a Homogeneous Screening Assay: MEK Inhibition; 70 tested, under 10 active; Potency, µM (highest dose often 76.9 µM), for the others: at the highest dose activity change, negative = inhibition, most hits filed as inhibitors; shares compounds with ERK EGF inh; homogeneous MEK kinase activity assay, ERK pathway; AID 1732, 2009
Target sequence (Q02750 whole entry, looked up): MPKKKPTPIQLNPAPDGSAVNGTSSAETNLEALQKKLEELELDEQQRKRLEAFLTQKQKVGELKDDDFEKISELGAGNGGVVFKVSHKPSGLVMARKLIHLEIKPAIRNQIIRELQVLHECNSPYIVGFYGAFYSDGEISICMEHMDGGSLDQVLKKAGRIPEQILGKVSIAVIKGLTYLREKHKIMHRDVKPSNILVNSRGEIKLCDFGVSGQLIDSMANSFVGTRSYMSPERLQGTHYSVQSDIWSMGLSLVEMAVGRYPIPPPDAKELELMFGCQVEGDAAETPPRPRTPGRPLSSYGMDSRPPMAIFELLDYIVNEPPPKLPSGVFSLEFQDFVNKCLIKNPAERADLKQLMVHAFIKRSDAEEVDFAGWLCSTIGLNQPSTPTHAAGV
* marks the source's active call; other numbers are inactive results; [ ] = remark or other dose. Calls follow the shape of the dose curve; as a rule, active = well fitted curve in the direction sought with a large enough effect; inconclusive = small, poorly fitted or top-dose-only effect, or another doubt; inactive = no such curve, though single readings can be large; an effect the other way counts as inactive or inconclusive.

Cc1c(NC(=O)c2cccs2)cccc1[N+](=O)[O-] was read as ERK EGF inh 0%[57.5 µM].
Screening CC(C)NC(=O)COC(=O)c1cncc(Br)c1 returned ERK EGF inh -12%.
COc1ccc2c(C)cc(SCC(=O)Nc3ncc(Cl)cc3Cl)nc2c1 was read as ERK EGF inh -5%.
CC(=O)NCCc1c(Cc2ccccc2)[nH]c2ccccc12 was read as ERK EGF inh -2%.
Screening Cc1cccc(C)c1NC(=O)NN1C(C)CCCC1C (centres undefined) returned ERK EGF inh 0%.
For C/C(=N\S(=O)(=O)c1ccc(C)cc1)Nc1cc(C(C)C)c(O)cc1C the results were ERK EGF inh 2%.
`COc1ccc(S(=O)(=O)Nc2nncs2)cc1` gave ERK EGF inh 13%.
For O=C(O)c1ccc(COc2ccccc2/C=C2\NC(=O)N(Cc3ccccc3F)C2=O)cc1 the results were ERK EGF inh 35%.
Cc1ccc(S(C)(=O)=NC(=O)c2cc(C)on2)cc1 (centres undefined) was read as ERK EGF inh 3%[57.5 µM].
Screening CCCC(C)C(=O)Nc1cc([N+](=O)[O-])ccc1F (centres undefined) returned ERK EGF inh 5%.
For O=C(Nc1cccnc1)c1cccc(S(=O)(=O)N2CCc3ccccc32)c1 the results were ERK EGF inh 1%.
For COc1ccc(N=C2C(=Nc3ccc(OC)cc3)N(c3ccc(OC)cc3)C(=S)N2c2ccccc2)cc1 the results were ERK pERK EGF 8.9µM*, c-Raf inh -6 and MEK inh -10%.
Screening COc1cc2ncnc(Nc3cccc(Cl)c3)c2cc1OC returned ERK EGF inh 0.25µM*, ERK pERK EGF 0.2µM*, c-Raf inh inconclusive and MEK inh -15%.
Screening CC(=O)CC(C)(C)S(=O)(=O)c1ccc(Oc2ccc(S(=O)(=O)C(C)(C)CC(C)=O)cc2)cc1 returned ERK EGF inh -9%.
`Cc1sc2ncnc(Sc3nnnn3-c3ccc(Cl)cc3)c2c1C` gave ERK pERK EGF -3%, c-Raf inh -12 and MEK inh 3%.
N#C/C(=C\c1ccco1)C(=O)NCc1ccccc1 was read as ERK EGF inh -3%.
Screening Fc1cccc(Nc2ncnc3sc4c(c23)CCC4)c1 returned ERK EGF inh 3.2µM*, ERK pERK EGF 10µM*, c-Raf inh inconclusive and MEK inh 8%.
For COc1ccc(C=C2C(=O)c3ccccc3C2=O)cc1O the results were ERK EGF inh -2%.
CNc1cccc2c1C(=O)c1ccccc1C2=O was read as ERK EGF inh 10µM*, ERK pERK EGF 14µM*, c-Raf inh -9 and MEK inh -19%.
c1ccc(Nc2ncnc3ccc(-c4cccnc4)cc23)cc1 was read as ERK EGF inh 2.5µM*, ERK pERK EGF 3.5µM*, c-Raf inh inconclusive and MEK inh 0%.
For COc1ccccc1-c1cn[nH]c1-c1ccc(OCc2ccc([N+](=O)[O-])cc2)cc1O the results were ERK EGF inh 8%[57.5 µM].
For N#C/C(=C(/N)Sc1ccc(N)cc1)c1ccccc1C(F)(F)F the results were ERK EGF inh 0.89µM*, c-Raf inh 12 and MEK inh -16%.
For O=S(=O)(Cc1ccccc1)N=Nc1c(O)[nH]c2ccc(Br)cc12 the results were ERK EGF inh 2%[57.5 µM].
`CC(=O)N1CCN(c2ccc([N+](=O)[O-])c(-n3nc(C)cc3C)c2)CC1` gave ERK EGF inh -7%.
COC(=O)/C(C#N)=C1/C=Cc2ccccc2N1C was read as ERK EGF inh -6%.
For O=c1cc(-c2ccc(O)cc2)oc2cccc(O)c12 the results were ERK EGF inh -4%, ERK pERK EGF -12%, c-Raf inh inconclusive and MEK inh -6%.
`CCOC(=O)c1ccc(Nc2ncnc3ccccc23)cc1` gave ERK EGF inh -7%.
For N#Cc1c2n(c3c(N)ncnc13)CCCCC2 the results were ERK EGF inh 7%[57.5 µM].
For CCOc1cc(/C=N/n2c(C)nc3sc(C)c(C)c3c2=O)ccc1O the results were ERK EGF inh 2%.
Screening Cc1noc(C)c1-c1nccc(-n2ccnc2)n1 returned ERK EGF inh 17%.
For COc1ccc(N2CCN(c3ccc(C(N)=O)cc3[N+](=O)[O-])CC2)cc1 the results were ERK EGF inh 1%.
